Compound activity deposited in PubChem by several laboratories.
A selection: hits, their analogues and other compounds. The true share with any hit is near 2.7%.
SENP8 block-1 – SENP8 protease inhibitors, primary screen, biochemical, luminescence. purified SENP8, Z-RLRGG-aminoluciferin cleavage. inhibition, % at 10 µM. actives 1.2% (n = 330,000). Sentrin-specific protease 8 (Homo sapiens), Q96LD8; in the data active means inhibition above about 50%
SENP6 inh – SENP6 protease inhibitors, primary screen, biochemical, luminescence, uHTS. Recombinant SENP6 catalytic domain, aminoluciferin luminescence. actives 1.8% (n = 330,000). Sentrin-specific protease 6 (Homo sapiens), Q9GZR1. AID 2599, 2010. inhibition, % at 10 µM;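 active means inhibition above about 50% at the single tested dose, limit read from the data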;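 further: plate controls were DMSO wells with enzyme for no effect and DMSO wells lacking enzyme for full effect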
SENP7 inh – SENP7 protease inhibitors, primary screen, biochemical, luminescence, uHTS; AID 434973, 2010; recombinant SENP7, Z-RLRGG-aminoluciferin luminescence, 40 min; actives 1.5% (n = 330,000); Sentrin-specific protease 7 (Homo sapiens), Q9BQF6; inhibition, % at 5 µM;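 active means inhibition above about 50% at the single test dose, limit read from the data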;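 further: plate controls were DMSO with enzyme for no effect and no enzyme buffer wells for full effect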
Target sequence (Q9BQF6 706-1050 limits assumed): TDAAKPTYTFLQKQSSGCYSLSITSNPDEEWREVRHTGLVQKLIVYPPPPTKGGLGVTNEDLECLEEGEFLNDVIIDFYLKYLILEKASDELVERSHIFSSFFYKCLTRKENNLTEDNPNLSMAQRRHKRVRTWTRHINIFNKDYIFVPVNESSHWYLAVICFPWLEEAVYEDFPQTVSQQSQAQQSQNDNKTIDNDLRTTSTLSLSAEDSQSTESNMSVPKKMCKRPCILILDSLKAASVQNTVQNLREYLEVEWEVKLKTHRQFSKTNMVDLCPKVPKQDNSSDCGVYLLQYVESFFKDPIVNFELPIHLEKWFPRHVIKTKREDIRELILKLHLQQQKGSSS
SENP8 block-2 – human SENP8 protease inhibitors, primary screen, biochemical, fluorescence, Nedd8 protein substrate, uHTS; recombinant SENP8; inhibition, % at 20 µM; actives 0.64% (n = 360,000); in the data active means inhibition mostly above about 40%, no sharp cut-off; inactive means mostly below about 27%
HSP90 inh – HSP90 inhibitors, primary screen, cell lysate, luminescence. inhibition, % at 5.6 µM. Rabbit reticulocyte lysate, luciferase refolding luminescence, 3 h. actives 0.91% (n = 290,000). Heat shock protein HSP 90 (rabbit reticulocyte lysate; luciferase refolding);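 active means inhibition above the screen-wide mean plus 3 SD, computed separately per campaign, cut at about 16% in these data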;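 further: 0% = DMSO wells and 100% = 60 µM geldanamycin wells; inhibitors lower the luminescence because luciferase stays unfolded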
HSP90 inh confirm – HSP90 inhibitors, confirmation, cell lysate, luminescence. shares compounds with HSP90 inh. rabbit reticulocyte lysate, luciferase refolding luminescence, 3 h. inhibition, % at 5.9 µM. actives 64% (n = 2,300); in the data active means inhibition above about 18%;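 further: 0% = vehicle wells and 100% = reference inhibitor wells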
FLuc counter – firefly luciferase inhibitors, HSP90 counter-screen, confirmation, artefact control for HSP90 inhibitor project, biochemical, luminescence, triplicate; inhibition, % at 5.9 µM; purified native firefly luciferase; shares compounds with HSP90 inh; actives 48% (n = 2,300);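 active means inhibition above the mean inhibition of all tested sample wells plus 3 SD, cut at about 10% in these data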;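 further: 0% = DMSO with luciferase and 100% = wells lacking luciferase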
SENP8 conf – SENP8 protease inhibitors, retest, confirmation, biochemical, luminescence, single concentration. shares compounds with SENP7 inh. inhibition, % at 12.5 µM. actives 40% (n = 6,200). Recombinant SENP8, Z-RLRGG-aminoluciferin luminescence, 60 min;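 active means mean inhibition across replicates above about 50%, limit read from the data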
SENP6 confirm – SENP6 protease inhibitors, confirmation, biochemical, luminescence, single concentration | AID 488915, 2010 | shares compounds with SENP7 inh | inhibition, % at 12.5 µM | actives 58% (n = 6,200) | recombinant SENP6, Z-RLRGG-aminoluciferin luminescence
SENP7 conf – SENP7 protease inhibitors, retest, confirmation, biochemical, luminescence, single concentration | shares compounds with SENP7 inh | recombinant SENP7, Z-RLRGG-aminoluciferin luminescence, 40 min | inhibition, % at 12.5 µM | actives 69% (n = 6,200) | AID 488917, 2010
Casp3 SENP sel – caspase-3 protease inhibitors, confirmation, selectivity assay for SENP inhibitor project, biochemical, single concentration; shares compounds with SENP7 inh; purified caspase-3, Z-DEVD-aminoluciferin luminescence, 60 min; inhibition, % at 12.5 µM; actives 60% (n = 6,200); AID 488918, 2010;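 active means mean inhibition above about 50%, limit read from the data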;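 further: plate controls were enzyme with DMSO for no effect and wells without caspase-3 for full effect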
Target sequence (P42574 28-227 limits assumed): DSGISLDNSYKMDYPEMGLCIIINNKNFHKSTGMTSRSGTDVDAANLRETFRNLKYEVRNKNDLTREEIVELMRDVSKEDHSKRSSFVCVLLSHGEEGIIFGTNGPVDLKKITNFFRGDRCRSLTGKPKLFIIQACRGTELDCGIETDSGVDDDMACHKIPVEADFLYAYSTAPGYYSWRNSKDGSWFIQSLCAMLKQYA
Luc interf – counter-screen for SENP inhibitors: luminescence interference | shares compounds with SENP7 inh | Pre-incubated SENP8/Z-RLRGG-aminoluciferin, luciferase luminescence interference | inhibition, % at 12.5 µM | actives 39% (n = 6,200) | AID 488919;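 active means mean inhibition above about 50% when retested at one dose, limit read from the data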;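 further: plate controls were DMSO wells with completed reaction for no effect and substrate without enzyme for full effect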
Starred values were filed as active, the others as inactive; . = no result shown.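 How the source made its calls, unless noted: active means mean inhibition above about 50% in the one-dose retest (limit read from the data); inactive means the rest.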

SMILES | SENP8 block-1 | SENP6 inh | SENP7 inh | SENP8 block-2 | HSP90 inh | HSP90 inh confirm | FLuc counter | SENP8 conf | SENP6 confirm | SENP7 conf | Casp3 SENP sel | Luc interf
COc1cccc(NC(=O)c2ccc3c(c2)OCO3)c1 | 88* | 93* | 96* | 29 | 29* | 20* | 4 | -1 | 90* | 100* | 95* | 90*
COc1ccc([C@H]2CC(=O)C=C(c3ccc4ccn(C)c4c3)C2)cc1 | -8 | -12 | -6 | -43 | . | . | . | . | . | . | . | .
CCSc1nnc(NC(=O)C2(C)Cc3ccccc3C(=O)O2)s1 (stereo not drawn) | -4 | -3 | 2 | 10 | 6 | . | . | . | . | . | . | .
C=CCc1ccc(OCc2ccc(C(=O)O)o2)c(OC)c1 | 64* | 79* | 63* | 8 | 86* | 83* | 46* | 76* | 76* | 94* | 16 | 80*
Clc1ccc(/C=C/c2nc3ccccc3[nH]2)cc1 | 97* | 98* | 100* | -266 | 35* | 69* | 63* | 99* | 100* | 103* | 98* | 83*
CC(=O)c1cccc(NC(=O)c2cc(-c3ccco3)on2)c1 | 3 | -3 | -1 | 3 | 5 | . | . | . | . | . | . | .
Cc1oc(-c2ccc3c(c2)OCCO3)cc1C(=O)O | 97* | 99* | 98* | 6 | 96* | 101* | 91* | 98* | 101* | 104* | 99* | 99*
c1ccc(-n2nnc3c(N4CCOCC4)ncnc32)cc1 | 50* | 81* | 75* | 24 | 30* | 66* | 55* | 11 | 14 | 33 | 34 | 21
Cc1cc(Nc2ccccc2)n(-c2ccccc2)n1 | -3 | -5 | -4 | 20 | -4 | . | . | . | . | . | . | .
Cc1oc(-c2ccoc2)nc1CN(CC1CCC(=O)N1)C(C)C (stereo not drawn) | 3 | 10 | -3 | 7 | 1 | . | . | . | . | . | . | .
CC(C)C[C@H]1C(=O)N2CCC[C@H]2[C@]2(O)O[C@](NC(=O)C3C=C4c5cccc6[nH]c(Br)c(c56)C[C@H]4N(C)C3)(C(C)C)C(=O)N12 (stereo partly drawn) | 3 | 4 | 2 | -94 | . | . | . | . | . | . | . | .
Cc1ccc2nc(NC(=O)c3ccccn3)sc2c1 | 95* | 96* | 96* | -55 | 61* | 94* | 88* | 58* | 81* | 93* | 84* | 11
COc1ccc(C(=O)Nc2ccc(Br)cc2F)cc1S(=O)(=O)N1CCCC1 | -1 | -10 | -9 | 0 | . | . | . | . | . | . | . | .
CC(=O)c1sc(NC(=O)C2COc3ccccc3O2)nc1C (stereo not drawn) | 29 | 52* | 19 | -46 | 43* | 70* | 66* | 20 | 24 | 62* | 62* | 51*
COc1ccc(N/C=C/C(=O)c2ccccc2)cc1 | 95* | 94* | 96* | -25 | 54* | 88* | 81* | -21 | 93* | 103* | 97* | 32
Cc1c(O)ccc(/C=N/Nc2ncccc2[N+](=O)[O-])c1O | 96* | 97* | 100* | 27 | 21* | 28* | 28* | 67* | 77* | 102* | 75* | 25
O=c1c2c(nc3n1CCCCC3)sc1c(O)c(Br)ccc12 | 26 | 65* | 34 | 6 | 23* | 35* | 37* | 59* | 59* | 87* | 69* | 14
CCC(C)c1ccc(NC(=O)c2cccs2)cc1 (stereo not drawn) | 87* | 90* | 84* | 13 | 17* | 24* | 6 | 92* | 93* | 99* | 76* | 82*
Cn1cccc1C(=O)NC(=O)COC(=O)C12CC3CC(CC(O)(C3)C1)C2 | 42 | 54* | 62* | -7 | 43* | 54* | 44* | 62* | 58* | 82* | 84* | 2
Cc1ccc(C(=O)n2c(N)nc3ccccc32)cc1 | 91* | 86* | 97* | -30 | 60* | 89* | 83* | 90* | 95* | 101* | 96* | 66*
O=C(C1CCN(Cc2cc(Cl)ccc2O)CC1)N1CCN(Cc2ccccc2)CC1 | -10 | -6 | -7 | 18 | 1 | . | . | . | . | . | . | .
CSCC(C)N1CCC(n2nccc2NC(=O)c2ccc3c(c2)OCO3)CC1 (stereo not drawn) | 1 | -4 | 0 | 12 | -4 | . | . | . | . | . | . | .
O=C(COC(=O)c1c[nH]c(=O)[nH]c1=O)Nc1ccccc1F | -8 | 21 | -5 | 7 | -1 | . | . | . | . | . | . | .
Cc1cc(N/C=C/C(=O)c2ccc(Br)cc2)no1 | -8 | -25 | 1 | -10 | 1 | . | . | . | . | . | . | .
O=C(Cc1ccc(-n2cccc2)cc1)N1CCc2ccccc21 | -10 | -5 | 15 | 25 | -1 | . | . | . | . | . | . | .
Cc1cc(NC(=O)CSc2nc3c([nH]c4ccccc43)c(=O)n2-c2ccccc2F)no1 | 3 | -62 | -6 | -33 | 2 | . | . | . | . | . | . | .
CC(C)(C)c1ccc(C(=O)O/N=C(\N)c2ccccc2)cc1 | 90* | 93* | 95* | 10 | 69* | 25* | 20* | 96* | 96* | 102* | 92* | 39
CSc1nc2ccc(NC(=O)c3ccccn3)cc2s1 | 90* | 78* | 93* | -44 | 41* | 62* | 57* | 52* | 86* | 98* | 93* | 17
Cc1cccc(NC(=O)CSc2nnc(-c3ccccc3C)o2)c1 | . | . | . | 7 | -2 | . | . | . | . | . | . | .
